PubChem BioAssay (NCI)
About 79,000 compounds went through this panel and 15% of them were active in at least one assay; those are over-represented in the sample as a whole. Unmarked numbers belong to inactive results. Calls of active or inactive are those of the source. No stated cut-off is given here; in the data, active means growth inhibition above about 70%; inactive means the rest.

Legend:
[1] = NCI Yeast Anticancer Drug Screen. Data for the rad50 strain (AID 155);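 further: 0% = growth of vehicle-only cultures of the same strain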; settings: S. cerevisiae rad50 strain growth inhibition, hits give high values
In short: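 Inhibition values express reduced yeast growth in compound-treated cultures relative to vehicle-treated controls.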

[2] = NCI Yeast Anticancer Drug Screen. Data for the mec2-1 strain (AID 157); settings: S. cerevisiae mec2-1 strain, hits give high values
In short: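 Readout is yeast growth inhibition, normalised to vehicle-treated controls, in the mec2-1 strain exposed to compound.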

[3] = NCI Yeast Anticancer Drug Screen. Data for the sgs1 mgt1 strain (AID 161);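 further: 0% = growth of cultures given vehicle only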; settings: S. cerevisiae sgs1 mgt1 strain, hits give high values
In short: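 Yeast cells carrying a defined DNA-repair defect were exposed to test compounds. Growth inhibition was measured relative to vehicle-treated controls.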

[4] = NCI Yeast Anticancer Drug Screen. Data for the cln2 rad14 strain (AID 165);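 further: 0% = growth equal to vehicle treated cultures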; settings: S. cerevisiae cln2 rad14 strain, hits give high values
In short: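 Relative to vehicle controls, growth inhibition of compound-treated cln2 rad14 yeast was recorded.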

[5] = NCI Yeast Anticancer Drug Screen. Data for the bub3 strain (AID 167); settings: S. cerevisiae bub3 mutant strain, hits give high values
In short: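 Steps: expose the mutant yeast strain to compound; grow alongside vehicle-treated cultures; measure growth; express inhibition against the vehicle cultures.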

[6] = NCI Yeast Anticancer Drug Screen. Data for the mlh1 rad18 strain (AID 175); settings: S. cerevisiae mlh1 rad18 strain growth inhibition, hits give high values
In short: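 Test agents were incubated with a yeast strain of defined genotype (DNA damage repair defect). Inhibition of growth was derived by comparison with vehicle-exposed cultures.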

[7] = at 5.0 µM (retest, dose inferred, filed as 0.5)
[8] = at 50.0 µM (retest, dose inferred, filed as 5.0)

SMILES	growth inhibition [1, 7]	growth inhibition [1, 8]	growth inhibition ([1]; at 50.0 µM)	growth inhibition [2, 7]	growth inhibition [2, 8]	growth inhibition ([2]; at 50.0 µM)	growth inhibition [3, 7]	growth inhibition [3, 8]	growth inhibition ([3]; at 50.0 µM)	growth inhibition [4, 7]	growth inhibition [4, 8]	growth inhibition ([4]; at 50.0 µM)	growth inhibition [5, 7]	growth inhibition [5, 8]	growth inhibition ([5]; at 50.0 µM)	growth inhibition [6, 7]	growth inhibition [6, 8]	growth inhibition ([6]; at 50.0 µM)
O=Cc1ccc(O)cc1O	8%	24%	58.5%	8%	16%	29.6%	7%	15%	25.8%	4%	14%	-38.6%	7%	10%	55.4%	1%	13%	59%
CCC(CO)Nc1nc2cc(Br)ccc2c2ccc(Br)cc12 (configuration not stated)	36%	92% (active)	92.6% (active)	10%	96% (active)	95.5% (active)	62%	93% (active)	96.2% (active)	8%	93% (active)	93.8% (active)	47%	94% (active)	91.9% (active)	18%	93% (active)	95.8% (active)
O=[N+]([O-])c1ccc(/C=C/[n+]2ccc3ccccc3c2)o1	29%	93% (active)	98.8% (active)	24%	91% (active)	98.8% (active)	40%	98% (active)	98.9% (active)	-6%	95% (active)	96.2% (active)	10%	97% (active)	99.2% (active)	52%	97% (active)	99% (active)
CC(=O)OCC1OC(n2cnc3c(Cl)nc(Cl)nc32)C(OC(C)=O)C1OC(C)=O (configuration not stated)	0%	0%	73.7% (active)	1%	5%	54.1%	-1%	7%	75.3% (active)	3%	3%	72.6% (active)	1%	-2%	70% (active)	-1%	0%	74.1% (active)
CC1OC(OP(=O)(OCc2ccccc2)OCc2ccccc2)C(OC(=O)c2ccccc2)C(OC(=O)c2ccccc2)C1I (configuration not stated)	50%	93% (active)	86.1% (active)	33%	95% (active)	90.6% (active)	37%	96% (active)	90.1% (active)	29%	95% (active)	88.5% (active)	30%	77% (active)	88.9% (active)	55%	93% (active)	85% (active)
CC1=CC(C2/C(=N/O)C=C(C)CC2(C)C)C(O)C(C)(C)C1 (configuration not stated)	7%	95% (active)	99.2% (active)	-18%	99% (active)	98.2% (active)	-4%	96% (active)	98.8% (active)	-1%	97% (active)	97.8% (active)	-23%	92% (active)	98.2% (active)	-3%	98% (active)	98.7% (active)
CC(C)/C=C1\CCC(CN2CCOCC2)C1=O (configuration not stated)	24%	36%	72.1% (active)	18%	26%	28.4%	22%	44%	48.7%	23%	20%	30.9%	17%	62%	30.6%	-5%	71% (active)	67.2%
Cc1[nH]nc(C(F)(F)F)c1N=NN1CCC(C(N)=O)CC1	49%	99% (active)	99.5% (active)	77% (active)	100% (active)	99.5% (active)	83% (active)	99% (active)	99.5% (active)	36%	99% (active)	99.5% (active)	27%	99% (active)	99.5% (active)	75% (active)	99% (active)	99.5% (active)
Cc1cc2c(Br)cc(Br)c(O)c2nc1C(=O)c1ccccc1	23%	39%	31.8%	16%	38%	19.5%	37%	90% (active)	35.8%	33%	80% (active)	43.9%	20%	87% (active)	29.9%	32%	33%	21.8%
Nc1ncnc2nc(SCCO)[nH]c12	-1%	-2%	9.4%	4%	0%	-4.9%	-1%	-4%	12.9%	0%	-5%	31.4%	3%	-2%	9.15%	-2%	-3%	39.1%
O=Cc1cc2ccccc2cc1C=O	88% (active)	96% (active)	86% (active)	94% (active)	97% (active)	87.3% (active)	84% (active)	96% (active)	87.2% (active)	87% (active)	95% (active)	88.8% (active)	94% (active)	96% (active)	86.5% (active)	93% (active)	95% (active)	86.2% (active)
O=C1c2ccccc2C(=O)c2c(OCCOCCO)cccc21	6%	70% (active)	86.2% (active)	3%	18%	23.9%	2%	31%	18%	-3%	21%	24.6%	-6%	17%	37.6%	1%	65%	39.6%
CC1CCN(CCCOC(=O)c2ccccc2)CC1	25%	40%	58.9%	13%	56%	30.5%	35%	66%	62.1%	25%	54%	77% (active)	31%	64%	63.2%	52%	74% (active)	55%
Nc1[nH]cnc(=S)c1NC=O	-1%	-4%	13.9%	-1%	-5%	2.8%	-2%	-5%	35%	-4%	-5%	0.4%	0%	-3%	42.3%	-3%	-3%	-1.9%
O=C(Nc1cc(Cl)ccc1Cl)Nc1ccc(Cl)cc1C(=O)c1ccccc1	98% (active)	99% (active)	84.9% (active)	97% (active)	98% (active)	91.6% (active)	27%	95% (active)	88.9% (active)	73% (active)	92% (active)	88% (active)	71% (active)	87% (active)	79.3% (active)	100% (active)	99% (active)	88.2% (active)
Oc1c(Br)cc(Br)cc1C=Nc1ccc(Br)cc1	68%	98% (active)	80.8% (active)	55%	99% (active)	91.5% (active)	72% (active)	98% (active)	89.6% (active)	44%	99% (active)	89.2% (active)	73% (active)	99% (active)	89% (active)	88% (active)	98% (active)	87.1% (active)
O=C(N/C(=C\c1ccc([N+](=O)[O-])cc1)c1nc2ccccc2s1)c1ccccc1	3%	73% (active)	24.8%	1%	69%	76.2% (active)	-1%	72% (active)	54.4%	-2%	25%	20%	4%	83% (active)	80.3% (active)	2%	55%	72.5% (active)
COc1ccc(N=Nc2ccc3oc(=O)c(C(=O)Nc4ccccc4C)cc3c2)cc1	3%	98% (active)	96.8% (active)	-18%	97% (active)	97% (active)	-8%	96% (active)	97.5% (active)	1%	86% (active)	93% (active)	-5%	86% (active)	97.7% (active)	-2%	98% (active)	97.5% (active)
CCCCCOC(=S)SSSC(=S)OCCCCC	-38%	96% (active)	8.65%	44%	99% (active)	4.7%	6%	97% (active)	22.1%	-13%	66%	-0.1%	0%	98% (active)	28.2%	16%	97% (active)	21.9%
